# Experimental data as given in PubChem BioAssay (NCI).
# This is part of a sample that, as a whole, favours compounds with a hit. Of some 83,000 tested, about 20% had one in any assay.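 In brief: 96-well plates, 48 h treatment, single concentration, percent growth endpoint.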 The source made the active and inactive calls.
# Tested on: UACC-62 melanoma
# Experiment: NCI-60 one-dose screen, 48 h (100 = growth as untreated, 0 = no growth, -100 = all killed)
# Conditions: 10 µM unless noted
# Protocol: Growth inhibition of the UACC-62 human tumor cell line is measured as a screen for anti-cancer activity. Cells are grown in 96 well plates and exposed to the test compound for 48 hours. Compounds are tested at a single concentration, which is 10^-5 M for most compounds. The reported endpoint is percent growth (GI% or GIPRCNT), where numbers from 0 - 100% represent growth inhibition, and numbers from -100% - 0 represent cell death. For example, a value of 40 represents 60% growth inhibition. A value of 0 means no net growth occurred over the course of the experiment. A value of -40 indicates 40% of cells at the beginning of the experiment died by the end of the experiment. A value of -100 means all cells are dead at the end of the experiment.
# NCI-60 Human Tumor Cell Lines Screen was performed using the standard one-dose NCI protocol, which is described in more detail at https://dtp.cancer.gov/discovery_development/nci-60/default.htm.
# Compounds with GIPRCNT values below 10 were considered active. Activity score was based on GIPRCNT using the following formula: […]
# Score is 0 for GIPRCNT values of 100 or above, 50 for GIPRCNT values of 0, and 100 for GIPRCNT values of -100.
row,Structure (SMILES),growth
1,C#Cc1cccc(Nc2ncnc3ccc(-c4cnc(Cl)c(NS(C)(=O)=O)c4)cc23)c1,-67.9% (active)
2,O=C(Nc1ncc(Cc2ccc(Cl)cc2)s1)c1ccc2c(c1)OCCO2,45.8% (inactive)
3,NS(=O)(=O)Oc1cccc(-c2nc3sccn3c2-c2ccccc2)c1,36.3% (inactive)
4,CN(C)C(=S)NN=C(c1ccccn1)c1ccccn1,9.88% (active)
5,O=C(Nc1ncc(Cc2ccccc2Cl)s1)c1ccc2c(c1)OCCO2,27.9% (inactive)
6,COc1ccc(/C=N\NC(=O)c2ccc3nc(-c4ccc(Cl)cc4)[nH]c3c2)cc1,30.9% (inactive)
7,Cc1nn(-c2ccccc2)c(Oc2ccccc2)c1/C=N/NC(=O)Cn1c(=O)sc2ccccc21,52.1% (inactive)
8,CCN=c1sc2c(n1NC(=O)c1cc3ccc1CCc1ccc(cc1)CC3)C(=O)c1ccccc1C2=O,-54% (active)
9,C#CC(F)(F)[C@]1(O)CCC2C3CCC4=CC(=O)CCC4=C3[C@@H](c3ccc(N(C)C)cc3)C[C@@]21C (stereo not given in full),81% (inactive)
10,COc1cccc(CNc2nnc(C)c(C)n2)c1O,97.1% (inactive)
11,CS(=O)(=O)c1cccc(Nc2ncc3cc(-c4ccccc4Cl)ccc3n2)c1,4.77% (active)
12,CC(=O)CC(=O)c1ccccc1.[Cu+2],95.8% (inactive)
13,COC1CC(O)C2=C(CC3C(/C(C)=C\CC=C(C)C)CCC3(C)O2)C1=O (stereo not given),94.9% (inactive)
14,COC(=O)c1nc(-c2ccccc2)oc1S(=O)(=O)N1CCN(c2ccc(OC)cc2)CC1,86.8% (inactive)
15,Cc1ccc2c(n1)C[C@H](C(C)(C)O)CC[C@H]2C,94.4% (inactive)
16,CCOC(=O)CC1CSC(N/N=C(/C)c2cccc(C(F)(F)F)c2)=N1 (stereo not given),97.1% (inactive)
17,CNC(=O)c1cc(Oc2cccc3nc(NC(=O)Nc4ccc(F)cc4F)ccc23)ccn1,52.5% (inactive)
18,c1ccc2c(-c3cnn4cc(-c5ccc(N6CCNCC6)cc5)cnc34)ccnc2c1,-84.2% (active)
19,O=C1/C(=C/c2ccc(Br)cc2)COc2ccc(O)cc21,79.3% (inactive)
20,CCN1C(=O)N(CC)C2C1NN=c1s/c(=C3\C(=O)N(C)c4ccccc43)c(=O)n12 (stereo not given),29.1% (inactive)

row,Structure (SMILES),growth
1,C#Cc1c(I)n(C2OC(CO[Si](C)(C)C(C)(C)C)C3OC(C)(C)OC32)c(=O)[nH]c1=O (stereo not given),82.1% (inactive)
2,COc1ccc(Nc2nc(Nc3cc(C)[nH]n3)c3cc(OC)c(OC)cc3n2)cc1,-98.9% [20 µM] (active)
3,Nc1nc(=O)n([C@H]2CC=C(CO)O2)cc1F,92.4% (inactive)
4,COC(=O)[C@H](C)NC(=O)c1ccc(NC(=O)c2[nH]c(C)c(Cl)c2Cl)c(OCCN)c1,103% (inactive)
5,CCN(CC)CCCNC(=O)c1c2c(n3ccccc13)C(=O)c1ncccc1C2=O,-53.8% (active)
6,COC1=C(OC)C(=O)C(CCCCCCCCCCO)=C(C)C1=O,59.4% (inactive)
7,CC(C)=CCC[C@](C)(O)C1CC[C@]2(C)[C@@H]1CC[C@@H]1[C@@]3(C)CC/C(=N\OCCC#N)C(C)(C)[C@@H]3CC[C@]12C (stereo not given in full),68.9% (inactive)
8,CO[C@H]1CC(c2ccc[nH]2)=N[C@]12O[C@@H](C)C[C@@H]1CCCCCCCc3ccc([nH]3)[C@H]12,-47.8% (active)
9,Cc1c2cnccc2c(C)c2c1c1cc(C(=O)O)ccc1n2C,-55% (active)
10,N#CC1=C(N)Oc2c(ccc3cccnc23)C1c1ccccc1 (stereo not given),47.2% (inactive)
11,CC1(C)C2=C(C(=O)N1Cc1ccccc1)C(c1ccco1)N(C(=O)C1CCC1)CCN2 (stereo not given),91.7% (inactive)
12,CC(C)=CC(=O)C1C(=O)c2ccccc2C1=O,94.3% (inactive)
13,Cc1ccc(Nc2nc(N)nc(N)c2N=O)cc1Cl,84.6% (inactive)
14,CN1CCN(CCCNC(=O)c2c3c(n4ccccc24)C(=O)c2ncccc2C3=O)CC1,-23.7% (active)
15,COc1cccc(NC(=O)c2sc3nc(C)c(C(=O)c4ccccc4)cc3c2N)c1,73.1% (inactive)
16,COc1ccc2c(c1)C(c1c[nH]c3ccccc13)(c1c[nH]c3ccccc13)CCO2,44.9% (inactive)
17,O=C(Nc1cccc(Cl)c1)Oc1c(Cl)c(Cl)c(Cl)c(Cl)c1Cl,90% (inactive)
18,O=C(O)/C=C\C(=O)Nc1ccc2c(c1)Cc1cc(F)ccc1-2,103% (inactive)
19,Brc1ccc(-c2nn(-c3ccccc3)cc2-c2nn[nH]n2)s1,85.1% (inactive)
20,O=C(Nc1ncc(Cc2ccccc2)s1)c1ccc2c(c1)OCCO2,33.6% (inactive)
